{"source": "PubChem BioAssay (NCI)", "note": "This is part of a sample that, as a whole, favours compounds with a hit. Of some 83,000 tested, about 20% had one in any assay.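 Plates (96-well) were seeded with cells, treated with compound at one concentration, and incubated for 48 hours before percent growth was determined.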 Active and inactive are the calls of the source. How the source made its calls: active means growth percent below 10; inactive means the rest."}
{"test_system": "SK-OV-3 ovarian", "test": "NCI-60 one-dose screen, 48 h (100 = growth as untreated, 0 = no growth, -100 = all killed)", "conditions": "10 µM unless noted"}
{"smiles": "COc1ccc([C@H]2[C@H](O)C(=O)N2c2cc(OC)c(OC)c(OC)c2)cc1Cl", "growth": "27.3% (inactive)"}
{"smiles": "COc1cc2c3c(n(CCCNCC4CC4)c(=O)c2cc1OC)-c1cc2c(cc1C3=O)OCO2", "growth": "8.75% (active)"}
{"smiles": "O=C(Cn1cc(CN2C(=O)c3ccc([N+](=O)[O-])cc3C2=O)nn1)Nc1ccccc1Br", "growth": "90.5% (inactive)"}
{"smiles": "COc1ccc(NC(=O)Cn2cc(CN3C(=O)c4ccc([N+](=O)[O-])cc4C3=O)nn2)cc1", "growth": "93.2% (inactive)"}
{"smiles": "COc1cc2c3c(n(CCCNC4CCCC4)c(=O)c2cc1OC)-c1cc2c(cc1C3=O)OCO2", "growth": "80.7% (inactive)"}
{"smiles": "CS(=O)c1nccc(-c2c(-c3ccc(F)c(OCCc4ccccc4)c3)nc3sccn23)n1", "note": "(centres undefined)", "growth": "102% (inactive)"}
{"smiles": "COc1cc2c3c(n(CCCNC4CCC4)c(=O)c2cc1OC)-c1cc2c(cc1C3=O)OCO2", "growth": "23.4% (inactive)"}
{"smiles": "O=S(=O)(Nc1ccc(-n2cnc3cc(-c4ccc(O)cc4)ccc32)cc1)C1CC1", "growth": "117% (inactive)"}
{"smiles": "N#Cc1ccc(S(=O)(=O)Nc2ccc(-c3cnc(N)[nH]3)cc2)cc1", "growth": "106% (inactive)"}
{"smiles": "Cn1cc(-c2nn3cc(-c4cccnc4)nc3s2)c2cc(F)ccc21", "growth": "77.4% (inactive)"}
{"smiles": "COc1ccc2oc3c4[nH]c5ccccc5c4c4c(c3c2c1)C(=O)N(O)C4=O", "growth": "98.9% (inactive)"}
{"smiles": "COc1ccc(/C(C)=C(\\c2ccc(Cl)cc2)c2ccc(OCCN)cc2)cc1", "growth": "131% (inactive)"}
{"smiles": "COc1ccc2c(c1)c(-c1nn3c(=O)cc(-c4ccccc4)nc3s1)cn2C", "growth": "49.6% (inactive)"}
{"smiles": "Cc1ccccc1/C=C/c1nn2c(-c3ccoc3C)nnc2s1", "growth": "118% (inactive)"}
